Screens as filed in PubChem BioAssay.
T cruzi growth-1: blocks T. cruzi growth in NIH3T3 culture | 77,000 compounds, 5.9% hits | T. cruzi beta-gal in NIH3T3, GalScreen luminescence, 90 h | inhibition, % at 8.34 µM;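 active means mean inhibition above about 93%, with at least 55% of replicates each passing it, limit read from the data, passing the limit was not always enough; inconclusive means only one of those two conditions holds; inactive means neither condition holds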
C diff growth: C. difficile growth inhibition | AID 1259249 | 86,000 compounds, 0.25% hits | growth activity, negative = inhibition, % at 16 µg/mL (by protocol) | Clostridium difficile clinical isolate growth, OD600, 24 h; stronger effect = lower value;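 active means mean growth activity at or below -80% and every replicate also at or below -80%; inconclusive means mean at or below -80% but some replicate above -80%; inactive means mean growth activity above -80%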
T cruzi growth-2: blocks T. cruzi growth in NIH3T3 host cells | shares compounds with T cruzi growth-1 | T. cruzi beta-gal in NIH3T3, GalScreen luminescence, 90 h | inhibition, % at 8.35 µM | 5,600 compounds, 72% hits | AID 651739;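 active means mean replicate inhibition above about 95% and at least 55% of replicates individually reaching it, limit read from the data; inconclusive means only one of the two criteria is met; inactive means neither criterion is met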
T cruzi growth-3: inhibitors of T. cruzi proliferation; shares compounds with T cruzi growth-1; T. cruzi beta-gal in NIH3T3, GalScreen luminescence, 90 h; inhibition, % at 2.09 µM; 5,600 compounds, 21% hits; AID 651740;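 active means mean inhibition above about 95%, with at least 55% of replicates also reaching it, limit read from the data; inconclusive means meets just one of the two conditions; inactive means meets neither condition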
3T3 cytotox: cytotoxicity in mouse NIH/3T3 fibroblasts | shares compounds with T cruzi growth-1 | NIH/3T3 viability, CellTiter-Glo ATP luminescence, 90 h | cytotoxicity (signal decrease), % at 8.35 µM | 5,600 compounds, 14% hits | AID 651742;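 active means mean signal decrease across replicates above about 35% based on untreated-well scatter, with enough replicates individually passing, limit read from the data; inconclusive means no rule stated though some were filed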
3T3 cytotox 2: kills mouse NIH/3T3 fibroblasts; inhibition, % at 24.9 µM; 5,600 compounds, 56% hits; NIH/3T3 viability, CellTiter-Glo ATP luminescence, 90 h; shares compounds with T cruzi growth-1; AID 651744;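 active means mean loss of cell viability signal at or above a set limit, and enough replicates individually reaching it; inconclusive means meets only the mean limit or only the replicate share; inactive means meets neither condition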
Hits are given with their value; n = inactive; u = inconclusive; x = not tested or not shown. This is one part of a sample in which hits are shown more often than they occur.

SMILES | T cruzi growth-1 | C diff growth | T cruzi growth-2 | T cruzi growth-3 | 3T3 cytotox | 3T3 cytotox 2
C[C@H]1CN([C@@H](C)CO)C(=O)c2cccc(NC(=O)Nc3ccc(F)cc3)c2O[C@@H]1CN(C)Cc1ccc(Oc2ccccc2)cc1 | u | x | 103 | n | n | 37
COc1ccc(-c2ccc3c(c2)O[C@H](CN(C)Cc2cccnc2)[C@H](C)CN([C@@H](C)CO)S3(=O)=O)cc1 | x | n | x | x | x | x
C[C@@H]1CCCCO[C@@H](CN(C)CC2CC2)[C@H](C)CN([C@H](C)CO)C(=O)c2cc(NC(=O)Nc3ccc(F)cc3)ccc2O1 | n | n | x | x | x | x
COCC(=O)Nc1ccc2c(c1)OC[C@@H](C)N(Cc1cc(F)ccc1F)C[C@@H](C)[C@H](OC)CN(C)C2=O | n | x | x | x | x | x
COc1cccc(NC(=O)Nc2ccc3c(c2)C(=O)N(C)C[C@@H](OC)[C@@H](C)CN(C)[C@@H](C)CO3)c1 | n | n | x | x | x | x
O=C(C[C@@H]1C[C@H]2c3cc(NC(=O)NC4CCCC4)ccc3O[C@H]2[C@H](CO)O1)NCc1ccc(-c2ccccc2)cc1 | 100.4 | n | 104.8 | u | n | 51.4
CCC(=O)N1CCCCN2[C@H](CO)[C@@H](c3ccc(C#Cc4cccnc4)cc3)[C@@H]2C1 | n | n | x | x | x | x
O=C(C1CCOCC1)N1CC(=O)N2[C@H](C1)[C@H](c1ccc(C#CCc3ccccc3)cc1)[C@@H]2CO | x | n | x | x | x | x
CCC(=O)N1CC[C@@H]2[C@H](CO)Nc3ccc(C#Cc4ccc(F)cc4)cc3[C@@H]21 | 106 | n | 105 | n | n | 50
CC(C)NC(=O)Nc1ccc2c(c1)C(=O)N([C@@H](C)CO)C[C@H](C)[C@H](CN(C)Cc1ccc(Cl)c(Cl)c1)OCCCC[C@@H](C)O2 | x | n | x | x | x | x
Cc1ccc(S(=O)(=O)Nc2ccc3c(c2)C(=O)N([C@@H](C)CO)C[C@@H](C)[C@H](CN(C)S(=O)(=O)c2ccc(C)cc2)OCCCC[C@@H](C)O3)cc1 | 101 | x | 102 | u | n | n
C[C@@H]1CN([C@@H](C)CO)C(=O)CCCn2nncc2CO[C@@H]1CN(C)C(=O)c1ccc2ccn(C)c2c1 | n | n | x | x | x | x
C[C@@H]1CN([C@H](C)CO)C(=O)c2cc(C#Cc3ccccc3)cnc2O[C@H]1CN(C)Cc1ccccn1 | n | n | x | x | x | x
N#C[C@@H]1[C@@H](c2ccc(C3=CCCC3)cc2)[C@H](CO)N1C(=O)c1cccc(F)c1 | n | n | x | x | x | x
COc1ccc(NC(=O)Nc2ccc3c(c2)C(=O)N([C@H](C)CO)C[C@H](C)[C@@H](CN(C)Cc2ccc(C(F)(F)F)cc2)OCCCC[C@H](C)O3)cc1 | n | n | x | x | x | x
CN(C)C(=O)c1ccc(-c2ccc([C@H]3[C@H](CO)N4CCCCN(C(=O)C5CCC5)C[C@@H]34)cc2)cc1 | 100 | n | 95 | n | n | 42
O=C(C1CCC1)N1CCCCN2[C@H](C1)[C@H](c1ccc(C#CC3CCCC3)cc1)[C@@H]2CO | 103.3 | n | 108.0 | n | n | 104.0
CC(C)CC#Cc1cnc2c(c1)C(=O)N([C@H](C)CO)C[C@@H](C)[C@@H](CN(C)Cc1cccc(F)c1)O2 | u | n | 104.2 | n | n | 60.9
CCCC#Cc1ccc([C@H]2[C@@H](C#N)N(S(=O)(=O)c3cccc(F)c3)[C@@H]2CO)cc1 | n | n | x | x | x | x
C[C@H]1CN([C@@H](C)CO)C(=O)CCCn2cc(nn2)CO[C@@H]1CN(C)C(=O)Nc1cccc(C(F)(F)F)c1 | n | n | x | x | x | x
C[C@@H]1CN([C@H](C)CO)C(=O)c2cc(NS(=O)(=O)c3ccc(F)cc3)ccc2O[C@@H]1CN(C)S(=O)(=O)c1ccc(F)cc1 | n | n | x | x | x | x
CO[C@H]1CN(C)C(=O)c2cc(NC(=O)C3CC3)ccc2OC[C@H](C)N(CCC(F)(F)F)C[C@H]1C | n | x | x | x | x | x
COc1ccc(NC(=O)Nc2ccc3c(c2)C(=O)N([C@@H](C)CO)C[C@H](C)[C@@H](CN(C)Cc2ccc(Cl)c(Cl)c2)OCCCC[C@@H](C)O3)cc1 | 126 | n | 102 | 114 | n | n
C[C@@H]1CN([C@H](C)CO)C(=O)Cc2cc(NC(=O)NC3CCCCC3)ccc2O[C@H]1CN(C)Cc1ccc2c(c1)OCO2 | x | n | x | x | x | x
Cc1ccc(S(=O)(=O)Nc2ccc3c(c2)CC(=O)N([C@H](C)CO)C[C@H](C)[C@H](CN(C)Cc2ccc4c(c2)OCO4)O3)cc1 | n | n | x | x | x | x
CC(C)NC(=O)Nc1ccc2c(c1)C(=O)N([C@@H](C)CO)C[C@@H](C)[C@H](CN(C)C(=O)c1ccncc1)OCCCC[C@H](C)O2 | n | n | x | x | x | x
C[C@@H]1CN([C@H](C)CO)C(=O)c2cc(NS(=O)(=O)c3cccs3)ccc2O[C@@H](C)CCCCO[C@@H]1CN(C)Cc1ccc(Cl)c(Cl)c1 | u | n | n | 110.9 | 99.8 | 90.6
Cc1ccc(-c2ccc3c(c2)O[C@H](CN(C)C(=O)Nc2ccccc2)[C@H](C)CN([C@@H](C)CO)S3(=O)=O)cc1 | x | n | x | x | x | x
